Screening results: PubChem BioAssay, National Center for Advancing Translational Sciences (NCATS)
Rows were chosen to be rich in hits. Some 2.9% of all compounds tested hit in one or more screens of this group.
Nrf2 inh = blocks Nrf2 signaling; actives 2.1% (n = 360,000); AID 504444; Potency, µM (highest dose often 46 µM), usual class: inhibitors; A549 ARE-Fluc reporter, luciferase luminescence, 18-24 h; note: nearly all actives have a fitted effect of over 60% in size
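Two sequential reads on A549 ARE_Fluc cells exposed to compound for 18-24 h: a CellTiter-Fluor fluorescence read for viability, then a luciferase luminescence read for Nrf2/ARE activity.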
ATXN viability = cell viability loss in ATXN counter-screen; AID 651635; Potency, µM (titrated, usually from 56.7 µM), usual class: cytotoxic; actives 0.49% (n = 400,000); S2 cells (HEK-293 line with an ATXN2-luciferase reporter) viability, CellTiter-Fluor protease fluorescence, 24 h; note: nearly all actives have a fitted effect of over 40% in size
Nrf2 ARE act = Nrf2 pathway activation | actives 0.31% (n = 410,000) | Potency, µM (series often up to 46.1 µM), hits mostly activators | AREc32 ARE-luciferase reporter (MCF7-derived line), luminescence, 24 h; note: nearly all actives have a fitted effect of over 65% in size
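Quantitative high-throughput format: AREc32 reporter cells, 1000 per well, received compound by pin transfer and were incubated 24 hr at 37 deg C, 5% CO2, before Steady-Glo luminescence detection.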
A549 tox = A549 cytotoxicity, counter-screen for Nrf2 inhibitors; A549 ARE-Fluc cells, CellTiter-Fluor viability, 18-24 h; Potency, µM (series often up to 46 µM), most hits filed as inhibitors; actives 0.16% (n = 390,000); AID 504648
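A549 ARE-Fluc cells in 5% FBS OPTI-MEM, 5000 cells/well, rested 2 h then exposed to compounds in concentration-response for 18-24 h at 37 °C. Viability by CellTiter-Fluor fluorescence (Ex 405/Em 525) after 30 min; luciferase luminescence (BugLite, 15 min, RT) read afterwards.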
ATXN2 expr inh = inhibitors of ATXN2 expression; HEK-293 ATXN2-luciferase reporter, luminescence, 24 h; Potency, µM (doses to about 57 µM), most hits filed as inhibitors; actives 0.72% (n = 360,000); AID 1745845; note: nearly all actives have a fitted effect of over 55% in size
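ATXN2-luciferase reporter cells (luciferase flanked by upstream and downstream ATXN2 gene portions) were treated 24 h at 37 °C with compounds at up to 57 uM. SteadyGlo luminescence gave expression; GF-AFC fluorescence gave viability.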
Of the large screens only hits and unclear results are named; the others gave an inactive call; ! = not active in a repeat. Calls come from the whole dose curve; as a rule, active = well fitted curve in the direction sought with a large enough effect; inconclusive = small, poorly fitted or top-dose-only effect, or another doubt; inactive = no such curve, though single readings can be large; an effect the other way counts as inactive or inconclusive.

Cc1ccc(CNC(=O)Cn2cc(S(=O)(=O)Cc3ccccc3F)c3ccccc32)cc1	none (no result: ATXN viability, ATXN2 expr inh)
COc1c(N2CCN(C(=S)NCc3ccccc3)C(C)C2)c(F)cc2c(=O)c(C(=O)O)cn(C3CC3)c12 (configuration not stated)	Nrf2 inh 23.1µM, A549 tox inconclusive
C=CCOc1ccc(/C=C/C(=O)OCC(=O)N2CCC(c3ccccc3)=N2)cc1	Nrf2 inh 21µM
Cc1cc(C)c2c(=O)n3c(nc2c1)C(Cc1ccccc1)NC(=O)c1cccnc1-3 (configuration not stated)	ATXN viability 10µM (no result: Nrf2 inh, A549 tox)
Cc1cc(C)cc(OCC(=O)N2CCC(c3nc4ccccc4o3)CC2)c1	none (no result: ATXN viability, ATXN2 expr inh)
CC(=O)Nc1ccc(S(=O)(=O)N2CCCCC2c2cccnc2)cc1 (configuration not stated)	none
Cc1ccc(C(=O)N(CCCN)[C@@H](c2nc3cc(Cl)ccc3c(=O)n2Cc2ccccc2)C(C)C)cc1	none (no result: Nrf2 inh, ATXN viability, Nrf2 ARE act, A549 tox)
Cc1nc(-c2ccc(S(=O)(=O)Nc3ccc(C)c(C)c3)s2)cs1	none (no result: ATXN viability, Nrf2 ARE act, ATXN2 expr inh)
Cc1ccc(NC(=O)Cn2cc3c(n2)CCCC3)cc1Cl	none
CCN(CC)c1cc(C)c2cc(NC(=O)c3ccc(Br)o3)ccc2n1	Nrf2 inh 12µM, A549 tox inconclusive, ATXN2 expr inh inconclusive (no result: ATXN viability)
CCN(CC)c1ccc(NC(=O)c2cc3c(=O)n4cccc(C)c4nc3n2C)c(C)c1	none (no result: ATXN viability, ATXN2 expr inh)
c1ccc(-c2nc(-c3ccccn3)no2)cc1	Nrf2 inh inconclusive, Nrf2 ARE act inconclusive, ATXN2 expr inh 4.47µM
Cc1ccc(NNC(=O)C(O)(c2cccc(C(F)(F)F)c2)c2cccc(C(F)(F)F)c2)cc1	Nrf2 inh 23.1µM, A549 tox inconclusive
NC(=O)C1CCN(C2=C(NS(=O)(=O)c3ccc(Br)cc3)C(=O)c3ccccc3C2=O)CC1	ATXN viability inconclusive, ATXN2 expr inh inconclusive
CC1(C)CC(=O)C2=C(C1)N=C1c3ccccc3C(=O)C1C2c1ccc(Cl)cc1 (configuration not stated)	Nrf2 inh 26µM, ATXN viability inconclusive, A549 tox 26µM, ATXN2 expr inh inconclusive
COc1ccc(OC)c(NC(=O)CSc2nc3n[nH]c(C)c3c(=N)n2-c2cccc(Cl)c2C)c1	Nrf2 inh 16.4µM, A549 tox inconclusive
Cc1csc(C(C)N(C)C(=O)c2cc(NC(=O)C3CCC3)c3c(c2)nc(-c2ccncc2)n3C)n1 (configuration not stated)	none (no result: Nrf2 inh, Nrf2 ARE act, A549 tox, ATXN2 expr inh)
OC(CNCCc1ccc(C(F)(F)F)cc1)COc1cccc2ccccc12 (configuration not stated)	ATXN viability inconclusive (no result: ATXN2 expr inh)
Cc1c(C(=O)NCCCc2ccncc2)cnn1-c1nccc(-c2ccccc2F)n1	none (no result: Nrf2 inh, Nrf2 ARE act, A549 tox, ATXN2 expr inh)
O=C(CSc1nnc2c(n1)[nH]c1ccc(F)cc12)Nc1ccccc1F	none
CC(=O)N1c2ccc(S(=O)(=O)N3CCN(c4cccc(Cl)c4)CC3)cc2CC1C (configuration not stated)	Nrf2 inh inconclusive
Cc1ccc(C(=O)Nc2ccc(N3CCN(C(=O)c4cccs4)CC3)cc2)c(Cl)c1	Nrf2 inh 23.1µM, ATXN viability inconclusive, ATXN2 expr inh inconclusive
CC1=CC(C)(C)N2C(=O)C3(NCCc4c3[nH]c3ccccc43)c3cc(C)cc1c32 (configuration not stated)	Nrf2 inh inconclusive, ATXN viability 22µM, A549 tox 12µM
Cc1ccc(Cn2ncc(Cl)c(Cl)c2=O)cc1	Nrf2 ARE act inconclusive, ATXN2 expr inh inconclusive (no result: ATXN viability)
COc1ccc(NC(=O)Cn2c(=O)n(Cc3ccccc3)c(=O)c3sc4ccccc4c32)cc1	none
O=C(c1cccs1)c1no[n+]([O-])c1C(=O)c1cccs1	Nrf2 inh inconclusive, ATXN viability 28µM, A549 tox inconclusive, ATXN2 expr inh inconclusive
Cc1ccc(CNc2ncnc3cc(Cl)ccc23)cc1	Nrf2 inh 21µM (no result: ATXN2 expr inh)
COc1cccc(-c2nc(SCC(=O)Nc3ccc4c(c3)OCO4)c(-c3ccccc3)[nH]2)c1	Nrf2 inh inconclusive, ATXN viability inconclusive, A549 tox inconclusive, ATXN2 expr inh inconclusive
COc1ccc(/C=C2\CCC/C(=C\C=N\N(C)C)C2=O)cc1	Nrf2 ARE act 14.1µM (no result: ATXN viability, ATXN2 expr inh)
COc1cc(=O)n2c(c1C(=O)NC(C)c1ccco1)CCN(C(=O)c1ccc(F)cc1Cl)CC2 (configuration not stated)	none (no result: Nrf2 inh, Nrf2 ARE act, A549 tox, ATXN2 expr inh)
COC1=CC(=O)c2c(ccc3ncnc(N)c23)C1=O	Nrf2 inh 4.6µM, ATXN viability 3.5µM, A549 tox 7.3µM, ATXN2 expr inh 2.8µM
Cc1cccc([S+](=O)([O-])NC2CCN(C#N)CC2)c1	none (no result: ATXN viability, Nrf2 ARE act, ATXN2 expr inh)
Cc1cc(Cl)ccc1OCC(=O)N1CCOc2ccc(CN3C[C@@H](C)O[C@@H](C)C3)cc2C1	none (no result: Nrf2 inh, Nrf2 ARE act, A549 tox, ATXN2 expr inh)
COC(=O)C1=C(C)N(Cc2ccccc2)C(=NCCc2cccnc2)N[C@H]1c1ccc(Br)cc1	ATXN viability inconclusive, ATXN2 expr inh 32µM
O=c1[nH]c(=O)n(C2C[C@H](O)[C@@H](CO)O2)cc1C(F)(F)F (some centres not stated)	Nrf2 inh inconclusive, ATXN viability inconclusive, ATXN2 expr inh inconclusive
O=S1(=O)C=C(N2CCCCC2)c2ccccc21	Nrf2 ARE act 12.6µM
CCN(CC)C(=O)CSc1n[nH]c(=O)n1CCc1ccccc1	none
COc1ccc(OCc2cccc(C(=O)Nn3cc([N+](=O)[O-])cn3)c2)cc1	Nrf2 inh inconclusive, ATXN2 expr inh 1µM
O=C1NC[C@@H](c2ccccc2)OC(=O)[C@H](Cc2ccc(F)cc2)C/C=C\C[C@@H]1CC(=O)N(CCO)Cc1ccccc1	Nrf2 inh 25.9µM, ATXN viability inconclusive, A549 tox inconclusive, ATXN2 expr inh inconclusive
Cc1ccc2nc(-c3ccc(NC(=O)COC(=O)c4ccco4)cc3)sc2c1	Nrf2 inh 6.5µM
COc1cc(NC(=O)CN2C(=O)NC(c3ccccc3)(c3ccccc3)C2=O)c(C)cc1[N+](=O)[O-]	Nrf2 inh 29µM
CCN1C[C@@H]2[C@@H]3C(=O)N(Cc4ccccc4)C(=O)[C@@H]3[C@](Cc3ccccc3)(C1=O)N2C(=O)c1ccc(C(C)(C)C)cc1	Nrf2 inh inconclusive, ATXN viability 31.6µM, A549 tox inconclusive, ATXN2 expr inh inconclusive
CC(C)C[C@H](NC(=O)CNC(=O)c1cc(Cl)ccc1Cl)B(O)O	ATXN2 expr inh 0.31µM (no result: Nrf2 inh, ATXN viability, Nrf2 ARE act, A549 tox)
CCC(C)(C)n1nnnc1CN1CCN(c2nc3cc(OC)ccc3cc2C#N)CC1	Nrf2 inh 18µM, ATXN2 expr inh inconclusive
O=C(c1ccc2c(c1)N(Cc1c(F)cccc1Cl)C(=O)c1ccccc1S2)N1CCCC1	Nrf2 inh 10.3µM, A549 tox inconclusive, ATXN2 expr inh inconclusive
Cc1nc2ccc(C(=O)N3CCOc4ccc(CN5CCOCC5)cc4C3)cc2nc1C	none (no result: Nrf2 inh, Nrf2 ARE act, A549 tox, ATXN2 expr inh)
O=C(Cn1ncc(Cl)c(Cl)c1=O)N1CCOCC1	Nrf2 ARE act 11µM, A549 tox inconclusive, ATXN2 expr inh inconclusive (no result: ATXN viability)
Cc1ccc(C)c(N2CCN(C(=O)c3cc4sccc4n3C)CC2)c1	none (no result: Nrf2 inh)
CCn1cnc2c(Nc3ccc(CC(=O)N=C(N)N)cc3)nc(C#N)nc21	none (no result: ATXN viability, Nrf2 ARE act, ATXN2 expr inh)
CCCCCCCC[N+](C)(C)CCCCCCCC	none (no result: Nrf2 inh, Nrf2 ARE act, A549 tox, ATXN2 expr inh)
N/C(=N\OC(=O)c1ccc(Cl)cc1Cl)c1ccncc1	Nrf2 inh inconclusive
Clc1ccccc1-c1nnc(COc2ccccc2)o1	Nrf2 inh inconclusive
